Screening results as filed in PubChem.
ELG1 genotox – qHTS screen for small molecules that induce genotoxicity in human embryonic kidney (HEK293T) cells expressing luciferase-tagged ELG1 | HEK293T ELG1-luciferase reporter, luminescence, 16 h | Potency, µM (top dose mostly 46 µM), without a hit: at the top dose activity change, positive = activation, hits mostly activators | 330,000 tested, 1.3% active; also: % of control where 0% means no effect; nearly all actives have a fitted effect of over 60% in size
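Reporter readout depends on ELG1 protein level, which increases with genetic stress. After 16 hr compound exposure at 37 °C, luciferase activity was quantified using ONE-Glo.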
FLuc counter – qHTS profiling assay for firefly luciferase inhibitor/activator using purifed enzyme and Km concentrations of substrates (counterscreen for miR-21 project) | Luciferin 4-monooxygenase (Photinus pyralis), P08659 | purified FLuc, Km substrates, luminescence inhibition | Potency, µM (doses to about 57.5 µM), for the others: at the highest dose activity change, negative = inhibition, actives largely listed as inhibitors | 360,000 tested, 6.9% active | AID 588342, 2011;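 also: plate controls were vehicle for no effect and reference inhibitor for full effect; nearly all actives have a fitted effect of over 55% in size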
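Purified P. pyralis luciferase (10nM final) with 10uM D-luciferin and 10uM ATP (Km levels) in 50mM Tris acetate pH 7.5, 10mM Mg acetate, 0.01% Tween-20, 0.05% BSA; qHTS 6-point titration, ~60 µM downward; luminescence read.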
ELG1 DNA repair – qHTS screen for small molecules that inhibit ELG1-dependent DNA repair in human embryonic kidney (HEK293T) cells expressing luciferase-tagged ELG1 | HEK293T ELG1-luciferase reporter, luminescence, 16 h; DNA damage induced by 5-fluorouridine | Potency, µM (top dose mostly 46.1 µM), without a hit: at the highest dose activity change, negative = inhibition, usual class: inhibitors | 330,000 tested, 2.3% active | AID 504467, 2011; also: % is scaled to controls: 0 for no effect and ±100 for the full control effect; nearly all actives have a fitted effect of over 55% in size
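Luminescence from the luciferase reporter, measured 30 min after ONE-Glo reagent at room temperature, was the read-out. Beforehand, 2,000 cells per well were exposed for 16 hr at 37 °C to 5-fluorouridine together with compound or vehicle.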
NPC1 prom act – qHTS Assay for NPC1 Promoter Activators; 320,000 tested, 2.4% active; Huh7 NPC1 promoter luciferase reporter, 24 h; Potency, µM (highest dose often 9.22 µM), for inactives: at the top dose activation, usual class: activators; AID 485313, 2010; also: % of control where 0% means no effect; nearly all actives have a fitted effect of over 60% in size
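In 1536-well qHTS, Huh7 cells harboring an NPC1 promoter–luciferase construct received compound for 24 h; activation was quantified by luminescence following luciferase reagent addition.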
Rab9 prom act – qHTS Assay for Rab9 Promoter Activators | Huh7 Rab9 promoter-luciferase reporter, luminescence, 24 h | Potency, µM (titrated, usually from 9.22 µM), for inactives: at the top dose activation, negative = inhibition, most hits filed as activators | 320,000 tested, 2.8% active | AID 485297, 2010; also: % of control where 0% means no effect; nearly all actives have a fitted effect of over 60% in size
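Cell-based reporter: Huh7 stable for Rab9 promoter-driven luciferase, plated in reduced-serum medium with 10% FBS at 1500 cells/well, compound-treated 24 h at 37 °C, luminescence read after 10 min reagent.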
SMN2 splice enh – qHTS Assay for Enhancers of SMN2 Splice Variant Expression; 210,000 tested, 2.8% active; Potency, µM (doses to about 46.1 µM), without a hit: top-dose activity change, positive = activation, hits mostly activators; AID 1458, 2008; HEK293 SMN2-luciferase splicing reporter, luminescence, 30-36 h; also: % of control where 0% means no effect; nearly all actives have a fitted effect of over 55% in size
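HEK293 cells carry an SMN2 minigene-luciferase reporter in which exon 7 inclusion puts luciferase in frame. Cells were seeded at 2000 cells/well, attached for 10-12 hours, then exposed to compounds for 30-36 hours at 37C before ONE-Glo luminescence.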
ELG1 FLuc counter – qHTS screen for small molecules that inhibit ELG1-dependent DNA repair: Hit Confirmation in Cell-Based Luciferin Assay | 350 tested, 3% active | shares compounds with ELG1 DNA repair | cell-free firefly luciferase luminescence counter-screen, ViewLux | Potency, µM (doses to about 46.1 µM), for the others: at the highest dose activity change, negative = inhibition, hits mostly inhibitors; also: % is scaled to controls: 0 for no effect and ±100 for the full control effect
ELG1-Luc inh – HTS assay for small molecules that inhibit ELG1-dependent DNA repair in human embryonic kidney (HEK293T) cells expressing luciferase-tagged ELG1: Hit Confirmation. shares compounds with ELG1 DNA repair. HEK293T ELG1-luciferase levels, luminescence; cells co-treated with 5-fluorouridine. Potency, µM (series often up to 46.1 µM), without a hit: top-dose activity change, negative = inhibition, usual class: inhibitors. 670 tested, 68% active; also: % is scaled to controls: 0 for no effect and ±100 for the full control effect; nearly all actives have a fitted effect of over 55% in size
Target sequence (Q96QE3 whole entry, looked up): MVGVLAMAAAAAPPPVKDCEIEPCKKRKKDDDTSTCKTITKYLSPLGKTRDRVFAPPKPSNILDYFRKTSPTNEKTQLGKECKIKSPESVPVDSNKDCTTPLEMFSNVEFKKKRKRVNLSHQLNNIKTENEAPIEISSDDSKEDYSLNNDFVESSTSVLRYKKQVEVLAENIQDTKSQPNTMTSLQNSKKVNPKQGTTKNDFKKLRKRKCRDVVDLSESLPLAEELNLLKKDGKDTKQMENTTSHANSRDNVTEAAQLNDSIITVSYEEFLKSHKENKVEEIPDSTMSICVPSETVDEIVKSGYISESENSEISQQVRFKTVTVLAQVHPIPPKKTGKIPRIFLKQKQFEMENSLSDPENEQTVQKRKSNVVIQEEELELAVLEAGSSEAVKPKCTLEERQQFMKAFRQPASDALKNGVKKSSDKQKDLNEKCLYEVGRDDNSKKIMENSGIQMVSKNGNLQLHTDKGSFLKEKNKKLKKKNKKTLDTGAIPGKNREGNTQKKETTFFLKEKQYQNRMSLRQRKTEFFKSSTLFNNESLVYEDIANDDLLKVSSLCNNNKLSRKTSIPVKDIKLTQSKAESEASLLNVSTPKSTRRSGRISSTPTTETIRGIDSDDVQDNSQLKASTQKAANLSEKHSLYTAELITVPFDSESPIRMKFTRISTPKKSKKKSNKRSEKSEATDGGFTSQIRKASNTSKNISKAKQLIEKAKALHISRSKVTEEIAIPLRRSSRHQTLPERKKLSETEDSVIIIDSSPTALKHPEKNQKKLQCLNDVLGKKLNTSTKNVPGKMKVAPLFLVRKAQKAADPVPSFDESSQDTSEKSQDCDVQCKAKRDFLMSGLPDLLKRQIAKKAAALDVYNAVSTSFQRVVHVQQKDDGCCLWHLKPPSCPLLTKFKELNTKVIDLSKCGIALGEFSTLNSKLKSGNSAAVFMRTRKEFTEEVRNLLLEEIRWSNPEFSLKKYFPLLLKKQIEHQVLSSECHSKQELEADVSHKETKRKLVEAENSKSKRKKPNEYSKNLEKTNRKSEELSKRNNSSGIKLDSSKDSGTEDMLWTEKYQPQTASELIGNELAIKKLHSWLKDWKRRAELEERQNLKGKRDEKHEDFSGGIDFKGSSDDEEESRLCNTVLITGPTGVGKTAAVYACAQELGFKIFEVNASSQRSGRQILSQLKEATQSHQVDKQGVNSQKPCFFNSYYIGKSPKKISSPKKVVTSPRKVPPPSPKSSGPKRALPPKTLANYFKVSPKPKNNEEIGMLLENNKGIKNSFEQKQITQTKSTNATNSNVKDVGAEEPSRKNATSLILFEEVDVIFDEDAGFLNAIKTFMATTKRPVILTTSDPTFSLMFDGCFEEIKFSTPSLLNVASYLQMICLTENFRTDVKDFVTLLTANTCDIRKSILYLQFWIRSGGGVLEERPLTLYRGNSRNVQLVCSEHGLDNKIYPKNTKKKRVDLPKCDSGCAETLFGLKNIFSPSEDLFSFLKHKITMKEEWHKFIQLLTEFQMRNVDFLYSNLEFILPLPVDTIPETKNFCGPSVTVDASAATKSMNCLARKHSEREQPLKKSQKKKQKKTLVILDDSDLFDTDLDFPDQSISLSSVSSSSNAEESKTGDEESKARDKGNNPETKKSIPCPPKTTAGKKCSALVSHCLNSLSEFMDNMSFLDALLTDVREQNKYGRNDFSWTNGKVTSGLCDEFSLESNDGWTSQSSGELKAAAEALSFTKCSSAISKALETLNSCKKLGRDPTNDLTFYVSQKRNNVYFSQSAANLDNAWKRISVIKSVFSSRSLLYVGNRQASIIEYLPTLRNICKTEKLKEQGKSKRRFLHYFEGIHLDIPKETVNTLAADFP
ELG1-Luc MMS – inhibits ELG1-dependent repair under MMS stimulation in HEK293T cells; shares compounds with ELG1 DNA repair; HEK293T luciferase-tagged ELG1 level, MMS stimulated; Potency, µM (titrated, usually from 46.1 µM), without a hit: at the top dose activity change, negative = inhibition, usual class: inhibitors; 670 tested, 53% active; AID 624249; also: % is scaled to controls: 0 for no effect and ±100 for the full control effect; nearly all actives have a fitted effect of over 60% in size
ELG1 5-FU – qHTS screen for small molecules that inhibit ELG1-dependent DNA repair: Hit Confirmation with 5FU Viability. 670 tested, under 10 active. Potency, µM (doses to about 46.1 µM), for the others: at the highest dose activity change, negative = viability loss, actives largely listed as cytotoxic. AID 624250, 2012. shares compounds with ELG1 DNA repair. cell viability with 5-FU, ELG1-dependent repair;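 also: ELG1-luc HEK293T cells cotreated with 5-fluorouridine at 10 µM final; viability measured 16 h after compound addition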
ELG1 MMS viab – qHTS screen for small molecules that inhibit ELG1-dependent DNA repair: Hit Confirmation with MMS Viability; AID 624251, 2012; 670 tested, 33% active; Cell viability with MMS, ELG1-dependent DNA repair; shares compounds with ELG1 DNA repair; Potency, µM (highest dose often 46.1 µM), for the others: at the top dose activity change, negative = viability loss, actives largely listed as cytotoxic;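 also: ELG1-luc HEK293T cells co-treated with 10 µM MMS; viability read 16 h after compound addition; % is scaled to controls: 0 for no effect and ±100 for the full control effect; nearly all actives have a fitted effect of over 60% in size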
ELG1 unstim viab – qHTS screen for small molecules that inhibit ELG1-dependent DNA repair: Hit Confirmation with Unstimulated Viability Assay. Potency, µM (highest dose often 45.9 µM), without a hit: at the highest dose activity change, negative = loss of viability, hits mostly cytotoxic. cell viability counter-screen, unstimulated, luminescence. shares compounds with ELG1 DNA repair. 900 tested, 8% active;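 also: compound exposure lasted 16 hours before reading; % is scaled to controls: 0 for no effect and ±100 for the full control effect; nearly all actives have a fitted effect of over 55% in size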
FLuc enzyme – qHTS screen for small molecules that inhibit ELG1-dependent DNA repair: Hit Confirmation in Biochemical Luciferin Assay; shares compounds with ELG1 DNA repair; AID 624253, 2012; Potency, µM (top dose mostly 57.5 µM), without a hit: at the top dose activity, negative = inhibition, hits mostly inhibitors; 350 tested, 10% active; purified firefly luciferase, luminescence counter-screen; also: % is scaled to controls: 0 for no effect and ±100 for the full control effect
* marks the source's active call; other numbers are inactive results. Sampled rows, rich in hits. Any-hit rate of the full collection: about 9.3%. Calls follow the shape of the dose curve; as a rule, active = well fitted curve in the direction sought with a large enough effect; inconclusive = small, poorly fitted or top-dose-only effect, or another doubt; inactive = no such curve, though single readings can be large; an effect the other way counts as inactive or inconclusive. Potency is read from the fitted curve at half-maximal effect.

Results for CC1CN(C(=O)COC(=O)/C=C/c2cccc([N+](=O)[O-])c2)CC(C)O1 (stereo unspecified) ?
ELG1 genotox: -6%; ELG1 DNA repair: 1.5µM*; ELG1-Luc inh: -17%; ELG1-Luc MMS: inconclusive; ELG1 5-FU: -5%; ELG1 MMS viab: inconclusive; ELG1 unstim viab: inconclusive

How did CS(=O)(=O)N1CCC[C@@]2(CCN(c3ccccn3)C2)C1 do in these assays?
SMN2 splice enh: -10%

What do the screens show for `COc1ccc(CCN(Cc2cccs2)S(=O)(=O)c2ccc(S(=O)(=O)N3CCCCCC3)cc2)cc1OC`?
ELG1 genotox: -1%; FLuc counter: 2%; ELG1 DNA repair: 2.9µM*; NPC1 prom act: -4%; Rab9 prom act: -2%; SMN2 splice enh: -22%; ELG1-Luc inh: inconclusive; ELG1-Luc MMS: 4.4µM*; ELG1 5-FU: -10%; ELG1 MMS viab: 7.1µM*; ELG1 unstim viab: -17%

What do the screens show for `O=C(NCC1CCCO1)c1ccc2c(=O)n(CC3CCCO3)c(SCC(=O)N3CCCC3)nc2c1` (stereo unspecified)?
ELG1 genotox: -5%; FLuc counter: -4%; ELG1 DNA repair: 8%; NPC1 prom act: 2%; Rab9 prom act: 13%; SMN2 splice enh: -35%

Results for CC(=O)N(C)c1ccc(/C=C2\C=Cc3ccccc32)cc1 ?
ELG1 FLuc counter: 71%; ELG1 unstim viab: inconclusive; FLuc enzyme: 0.23µM*

How did CCc1cccc(NC(=O)c2nnn(Cc3ccc(SC)cc3)c2N)c1 do in these assays?
FLuc counter: -4%; SMN2 splice enh: -2%

Results for O=C(NCCO)c1nc2ccccc2s1 ?
ELG1 genotox: 9%; FLuc counter: inconclusive; ELG1 DNA repair: inconclusive; NPC1 prom act: 3%; Rab9 prom act: 1%; SMN2 splice enh: 0%

How did CCc1ccccc1NC1=NCC(=O)N1Cc1ccc2c(c1)OCO2 do in these assays?
ELG1 genotox: 1%; FLuc counter: 0%; ELG1 DNA repair: inconclusive; NPC1 prom act: -2%; Rab9 prom act: 1%; SMN2 splice enh: 9%

Results for CCOC(=O)c1sc(=NC(=O)c2ccc(OC(C)C)cc2)n(C)c1C ?
ELG1 genotox: 5%; FLuc counter: -3%; ELG1 DNA repair: 18%; NPC1 prom act: -18%; Rab9 prom act: 1%; SMN2 splice enh: -5%

How did COc1ccc(-c2nn3c(=O)c(C)nnc3s2)cc1 do in these assays?
ELG1 genotox: 6%; FLuc counter: inconclusive; ELG1 DNA repair: inconclusive; NPC1 prom act: -5%; Rab9 prom act: 1%

How did Cc1ccc(S(=O)(=O)N(C)C)cc1NC(=O)COC(=O)CCC1CCCC1 do in these assays?
ELG1 genotox: 5%; FLuc counter: -7%; ELG1 DNA repair: -2%; NPC1 prom act: 3%; Rab9 prom act: -3%

How did COC(=O)c1ccc(NC(=O)Nc2ccc(OC)cc2)cc1 do in these assays?
ELG1 genotox: 0%; FLuc counter: -20%; ELG1 DNA repair: 9%; NPC1 prom act: 8%; Rab9 prom act: 22%; SMN2 splice enh: 19%
